This is an account of results in publication PMC5540273 (PLoS ONE, 2017).
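Also: KINOMEscan kinase panel screen.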

One experiment has as its system EPHA5. As to conditions: concentration: 1 μM,replicates: in singlicate; n = 1.
In the case of `CN1CCN(CCNc2nc3cc(Oc4ccc(NC(=O)Nc5cc(C(F)(F)F)ccc5F)cc4)ccc3[nH]2)CC1.Cl.Cl` [GW768504], the “%Inh” value is reported as 0%.

`CCn1c(-c2nonc2N)nc2cncc(CNC3CCNCC3)c21.Cl` [SB-747651]: the “%Inh” value is given as 0%.

As to `FC(F)(F)c1cc(Br)cc(Nc2nccc(-c3cnn4ncccc34)n2)c1` [GW810578], the “%Inh” value turned out to be 26%.

As for `Cn1ccc2ncnc(Oc3ccc(NC(=O)Nc4cncc(C(F)(F)F)c4)c(Cl)c3)c21`, the “%Inh” value was found to be 45%.

As for `O=C(Nc1n[nH]c2cc(-c3ccco3)ccc12)C1CC1` [SB-737447], the “%Inh” value is listed as 0%.

For `CN(c1ccc2c(c1)nc(NCc1ccc(F)cc1)n2C)c1ccnc(Nc2ccc(CS(C)(=O)=O)cc2)n1.Cl` [GW813244], the “%Inh” value is reported as 0%.

In the case of `COc1cccc(OC)c1C(=O)Nc1cccc(-c2nn3ccccc3c2-c2ccnc(Nc3cccc(F)c3)n2)c1` [GSK361065], the “%Inh” value is listed as 11%.

On to `CCN1CCN(CCCC(=O)Nc2n[nH]c3nc(-c4ccc(O)cc4)c(Br)cc23)CC1` [SB-731579], for which the “%Inh” value is reported as 0%.

Consider `Cn1cc(-c2cccc3c(N)c(C(N)=O)nnc23)cn1`, for which the “%Inh” value is reported as 14%.

For `O=C(Nc1cccc(C(F)(F)F)c1)c1cccc(Oc2ccc3nccn3n2)c1`, the “%Inh” value is recorded as 11%.

Turning to `Cn1ccc2ncnc(Oc3ccc(NC(=O)Nc4cnn(C(C)(C)C)c4)c(Cl)c3)c21`, the “%Inh” value worked out at 18%.

In the case of `COc1ccc(Nc2nccc(N3CCC(NC(=O)c4cccc(C#N)c4)C3)n2)cc1` (stereo not drawn) [GSK1379730], the “%Inh” value amounted to 12%.

In the case of `CC(C)S(=O)(=O)N1CCN(Cc2ccc3c(c2)nc(NC(=O)c2ccsc2)n3C[C@H](O)c2ccccc2)CC1` [GW635815], the “%Inh” value was 0%.

For `Cn1ccc2ncnc(Oc3ccc(NC(=O)Nc4cccc(C(F)(F)F)c4)c(F)c3)c21`, the “%Inh” value is recorded as 85%.

For `Cc1ccc2c(-c3ccnc(Nc4ccc(C(F)(F)F)cc4)n3)cnn2n1` [GW819776], the “%Inh” value was determined as 1%.

On to `c1ccc(Oc2ccc(Nc3ccnc4ccc(-c5ccccn5)cc34)cc2)cc1` [GW407034], for which the “%Inh” value turned out to be 90.6%.

As to `COc1cc2ncn(-c3cc(OCC4CCCCC4)c(C(N)=O)s3)c2cc1OC` [GSK204559], the “%Inh” value worked out at 0%.

In the case of `Cl.Nc1n[nH]c2cc(-c3ccccn3)ccc12` [GSK2189892], the “%Inh” value came out at 0%.

As to `CNC(=O)c1ccccc1Nc1nc(Nc2cccc(CS(C)(=O)=O)c2)ncc1C.O=CO` [GSK1520489], the “%Inh” value came out at 93%.

In the case of `CN1CCN(CCCNc2nccc(-c3c(-c4ccc(F)cc4)nn4cc(C(N)=O)ccc34)n2)CC1` [GW622475], the “%Inh” value amounted to 0%.

In the case of `CC(C)c1nc(-c2cccc(NS(=O)(=O)c3ccccc3)c2)c(-c2ccnc(Nc3ccc4c(c3)CN(C)CC4)n2)s1` [GSK1649598], the “%Inh” value was found to be 0%.

As to `COc1cccc(C2=C(Nc3cccc(Cl)c3)C(=O)NC2=O)c1` [SB-341556], the “%Inh” value is recorded as 0%.

In the case of `Cl.Cl.NC[C@H](CC1CCCCC1)NC(=O)c1ccc(-c2ccnc3[nH]ccc23)s1` [GSK1581428], the “%Inh” value is 0%.

Regarding `Cn1ccc2ncnc(Oc3ccc(NC(=O)Nc4cc(C(C)(C)C)on4)c(Cl)c3)c21`, the “%Inh” value is reported as 58%.

Another experiment deals with EPHA6. As to conditions: concentration: 1 μM,replicates: in singlicate; n = 1.
Turning to `CS(=O)c1ccc(-c2coc3ccc(-c4n[nH]c(=O)o4)cc23)cc1` (stereo not drawn), the “%Inh” value is 0%.

Take `Cc1ccc(Nc2ccnc(Nc3ccc4c(c3)CS(=O)(=O)C4)n2)cc1O.Cl` [GW579362]: the “%Inh” value turned out to be 53%.

In the case of `CS(=O)(=O)Nc1ccc(-c2ccnc3[nH]ccc23)cc1` [GSK993273], the “%Inh” value came to 6%.

Turning to `COc1cc(Nc2nccc(N3CCC(NC(=O)c4cccc(C#N)c4)C3)n2)cc(OC)c1OC` (stereo not drawn) [GSK1379751], the “%Inh” value was 0%.

On to `O=c1[nH]cc(-c2ccc(O)cc2)c2sc(-c3ccncc3)cc12` [GSK1033723], for which the “%Inh” value was determined as 6%.

In the case of `COc1cccc(CNC(=O)NC2CCN(c3ccnc(Nc4cc(OC)c(OC)c(OC)c4)n3)C2)c1` (stereo not drawn) [GSK1379765], the “%Inh” value worked out at 15%.

In the case of `O=C1NCCc2[nH]c(-c3ccncc3)cc21`, the “%Inh” value stood at 41%.

For the compound `O=C(Nc1ccc(Oc2ccc3nc(NC(=O)C4CC4)cn3n2)c(F)c1)c1cccn(-c2ccccc2)c1=O`, the “%Inh” value stood at 37%.

For `COC(=O)c1cccc(NC(=O)NC2CCN(c3ccnc(NCc4ccc(F)cc4)n3)CC2)c1` [GSK1379860], the “%Inh” value is on record as 8%.

For `Nc1nccc(-c2ccc3c(N)n[nH]c3c2)n1` [GSK1034945], the “%Inh” value amounted to 0%.

For the compound `CC(C(=O)NC1CCN(c2ccnc(Nc3ccc(F)cc3)n2)C1)c1ccc(Cl)cc1` (stereo not drawn) [GSK1379713], the “%Inh” value came out at 0%.

For `Cc1ccc(C(=O)Nc2ccc(Oc3ccc4nc(NC(=O)C5CC5)cn4c3)c(F)c2)c(=O)n1-c1ccccc1`, the “%Inh” value was 95.4%.

Consider `OCCn1cc(-c2cnc3nnn(Cc4ccc5ncccc5c4)c3n2)cn1`, for which the “%Inh” value is recorded as 0%.

`CN1CCN(CCNc2nc3cc(Oc4ccc(NC(=O)Nc5cc(C(F)(F)F)ccc5F)cc4)ccc3[nH]2)CC1.Cl.Cl` [GW768504]: the “%Inh” value came out at 51%.

For `CCn1c(-c2nonc2N)nc2cncc(CNC3CCNCC3)c21.Cl` [SB-747651], the “%Inh” value came out at 3%.

`FC(F)(F)c1cc(Br)cc(Nc2nccc(-c3cnn4ncccc34)n2)c1` [GW810578]: the “%Inh” value worked out at 18%.

In the case of `Cn1ccc2ncnc(Oc3ccc(NC(=O)Nc4cncc(C(F)(F)F)c4)c(Cl)c3)c21`, the “%Inh” value was found to be 97.5%.

Regarding `O=C(Nc1n[nH]c2cc(-c3ccco3)ccc12)C1CC1` [SB-737447], the “%Inh” value amounted to 0%.

For the compound `CN(c1ccc2c(c1)nc(NCc1ccc(F)cc1)n2C)c1ccnc(Nc2ccc(CS(C)(=O)=O)cc2)n1.Cl` [GW813244], the “%Inh” value is given as 23%.

As to `CCN1CCN(CCCC(=O)Nc2n[nH]c3nc(-c4ccc(O)cc4)c(Br)cc23)CC1` [SB-731579], the “%Inh” value was 0%.

Regarding `Cn1cc(-c2cccc3c(N)c(C(N)=O)nnc23)cn1`, the “%Inh” value turned out to be 17%.

`O=C(Nc1cccc(C(F)(F)F)c1)c1cccc(Oc2ccc3nccn3n2)c1`: the “%Inh” value amounted to 10%.

Consider `Cn1ccc2ncnc(Oc3ccc(NC(=O)Nc4cnn(C(C)(C)C)c4)c(Cl)c3)c21`, for which the “%Inh” value is listed as 89%.

Regarding `COc1ccc(Nc2nccc(N3CCC(NC(=O)c4cccc(C#N)c4)C3)n2)cc1` (stereo not drawn) [GSK1379730], the “%Inh” value was 0%.

`CC(C)S(=O)(=O)N1CCN(Cc2ccc3c(c2)nc(NC(=O)c2ccsc2)n3C[C@H](O)c2ccccc2)CC1` [GW635815]: the “%Inh” value is recorded as 7%.

Take `Cn1ccc2ncnc(Oc3ccc(NC(=O)Nc4cccc(C(F)(F)F)c4)c(F)c3)c21`: the “%Inh” value turned out to be 97.7%.

In the case of `Cc1ccc2c(-c3ccnc(Nc4ccc(C(F)(F)F)cc4)n3)cnn2n1` [GW819776], the “%Inh” value was determined as 8%.

Take `c1ccc(Oc2ccc(Nc3ccnc4ccc(-c5ccccn5)cc34)cc2)cc1` [GW407034]: the “%Inh” value is 2%.

As for `COc1cc2ncn(-c3cc(OCC4CCCCC4)c(C(N)=O)s3)c2cc1OC` [GSK204559], the “%Inh” value is on record as 11%.

As for `Cl.Nc1n[nH]c2cc(-c3ccccn3)ccc12` [GSK2189892], the “%Inh” value is reported as 0%.

With `CNC(=O)c1ccccc1Nc1nc(Nc2cccc(CS(C)(=O)=O)c2)ncc1C.O=CO` [GSK1520489], the “%Inh” value is on record as 90%.

As to `CN1CCN(CCCNc2nccc(-c3c(-c4ccc(F)cc4)nn4cc(C(N)=O)ccc34)n2)CC1` [GW622475], the “%Inh” value is listed as 21%.

With `CC(C)c1nc(-c2cccc(NS(=O)(=O)c3ccccc3)c2)c(-c2ccnc(Nc3ccc4c(c3)CN(C)CC4)n2)s1` [GSK1649598], the “%Inh” value stood at 66%.

`COc1cccc(C2=C(Nc3cccc(Cl)c3)C(=O)NC2=O)c1` [SB-341556]: the “%Inh” value is reported as 13%.

On to `Cl.Cl.NC[C@H](CC1CCCCC1)NC(=O)c1ccc(-c2ccnc3[nH]ccc23)s1` [GSK1581428], for which the “%Inh” value is on record as 27%.

Turning to `Cn1ccc2ncnc(Oc3ccc(NC(=O)Nc4cc(C(C)(C)C)on4)c(Cl)c3)c21`, the “%Inh” value worked out at 99.6%.
